Test [1] has as its system Human papillomavirus type 1a protein E7 (residues 44-93). In words: small molecules binding HPV E7 44-93 – biochemical, small-molecule microarray, residues 44-93, 635 nm fluorescence, primary screen (AID 1108).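 Also: E7 fragment applied at 1 µg/mL in TBST for 1 h at 4 C; score combines spot fluorescence with its signal to noise ratio.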 As to conditions: fluorescence 635 nm, higher = more signal.
A short description of test [2]: hepatitis C replication reporter changes, two-sided – Huh7 cells, luciferase reporter, HCV replication inhibitor project, primary screen (AID 1109).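 Also: huh7 hepatoma cells harbouring a luciferase neomycin HCV replicon reporter; luciferase luminescence as measure of HCV replicon replication; test concentration not given here.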 As to conditions: Huh7 HCV replicon luciferase reporter, 48 h; higher = more signal. On the technique in general: Reporter assays use an easily measured gene product as a stand-in for the process of interest.
Test [3] addresses Left-right determination factor 2 (Homo sapiens) (UniProt O00292). Briefly: small molecules binding LEFTY2 protein – biochemical, small-molecule microarray, 635 nm fluorescence scan, primary screen (AID 1110). As to conditions: higher = more signal.
The target in test [4] is Calmodulin-1 (Homo sapiens) (UniProt P0DP23). In words: small molecules binding calmodulin-1 with EGTA – biochemical, small-molecule microarray, Cy5-labelled CALM1, profiling panel (AID 1111).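 Also: labelled calmodulin applied in Tris saline Tween buffer holding calcium plus EGTA and DTT.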 As to conditions: Cy5-CALM1 binding fluorescence, higher = more signal.
For test [5] the target is unchanged. Briefly: small molecules binding Ca-loaded calmodulin-1 – biochemical, small-molecule microarray, Cy5-labelled CALM1, plus calcium, artefact control for SMM control-protein annotation, profiling panel (AID 1112).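 Also: score merges spot fluorescence with signal to noise from triplicate slides.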 To be noted: Cy5-CALM1 binding fluorescence, higher = more signal.
Test [6] in a line: probe aWnt5a binding to arrayed compounds – biochemical, biotinylated probe, 635/667 nm fluorescence, primary screen (AID 1113).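 Also: score merges 667 nm fluorescence intensity with signal-to-noise per printed feature.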 To be noted: small-molecule microarray, higher = more signal.
Test [7] is described as follows: probe aShh binding to arrayed compounds – biochemical, biotinylated probe, 635/667 nm fluorescence, primary screen (AID 1114).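 Also: probe is biotin-labelled aShh protein from a stem cell growth factor screen; measures binding of labelled protein to compounds printed on the slide; score merges feature fluorescence at 667 nm with signal-to-noise.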 As to conditions: small-molecule microarray, higher = more signal.
Test [8] is described as follows: probe aNog binding to arrayed compounds – biochemical, biotinylated probe, 635/667 nm fluorescence, primary screen (AID 1115).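 Also: probe is biotinylated aNog protein used at 0.15 µg/mL for 1 h at 4 C; z-score combines 667 nm fluorescence of each spot with its signal to noise.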 To be noted: small-molecule microarray, higher = more signal.
For test [9], the target named is Torsin-1A-interacting protein 1 (Homo sapiens) (UniProt Q5JTV8). In words: compound microarray binding of lysate hLAP1 – cell lysate, small-molecule microarray, COS7 lysate, 635/667 nm fluorescence, primary screen (AID 1116). To be noted: 635 nm fluorescence, higher = more signal.
For test [10], the target named is Alpha-bungarotoxin (Bungarus multicinctus) (UniProt P60615). In words: compounds binding labelled alpha-BTX control protein – biochemical, small-molecule microarray, Alexa647 label, 635/667 nm fluorescence, artefact control for SMM control protein annotation, profiling panel (AID 1117). To be noted: alpha-BTX-A647 binding fluorescence, higher = more signal.
In the next test the target is Albumin (Bos taurus) (UniProt P02769). In words: compounds binding labelled BSA control protein – biochemical, small-molecule microarray, Alexa647 label, 635/667 nm fluorescence, artefact control for SMM control protein annotation, profiling panel (AID 1118).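 Also: score merges 667 nm emission intensity and signal-to-noise per printed compound spot.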 As to conditions: BSA-A647 binding, fluorescence 635 nm, higher = more signal.
Test [11] is described as follows: probe aXIP binding to arrayed compounds – biochemical, NeuroSMM set, 635/667 nm fluorescence, primary screen (AID 1119).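 Also: probe is the protein aXip251-270 applied at 1 µg/mL to compound-printed slides; binding of probe to printed compounds measured as 667 nm fluorescence plus signal to noise.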 As to conditions: small-molecule microarray, higher = more signal, called active from +8 up or from −8 down.
The nature of test [12]: probe aNOTCH3 binding on compound microarray – biochemical, small-molecule microarray, 635/667 nm fluorescence, primary screen (AID 1120).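 Also: probe is a biotin-tagged antibody raised against NOTCH3 rather than NOTCH3 protein; score merges spot fluorescence near 667 nm with spot signal to noise.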 As to conditions: higher = more signal.
Test [13] in a line: probe aNOTCH2 binding on compound microarray – biochemical, small-molecule microarray, 635/667 nm fluorescence, primary screen (AID 1121).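 Also: score merges feature fluorescence read at 667 nm with its signal to noise.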 To be noted: higher = more signal.
In test [14] the target is Carbonic anhydrase 2 (Homo sapiens) (UniProt P00918). Briefly: compounds binding carbonic anhydrase 2 – biochemical, small-molecule microarray, Alexa647-labelled CAII, profiling panel (AID 1122). As to conditions: CAII-A647 binding fluorescence, higher = more signal.
Test [15] is described as follows: COS7 lysate on small-molecule microarray, probe aHis, 635 nm (AID 1123).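 Also: z-score combines 667nm fluorescence intensity with signal-to-noise per printed compound spot.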 To be noted: COS7 cell lysate, fluorescence, higher = more signal.
Test [16] can be described thus: probe aLAP1 signal on lysate-treated microarray – cell lysate, small-molecule microarray, COS7 lysate, primary screen (AID 1124).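 Also: lysate comes from COS7 cells expressing LAP1 and is applied at 0.3 µg/mL; score merges spot fluorescence near 667 nm with signal-to-noise over triplicate slides.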 To be noted: probe aLAP1, fluorescence, higher = more signal.
Another test has as its system Sam68 (KHDRBS1). Briefly: compounds binding KHDRBS1 protein – biochemical, small-molecule microarray, 635 nm fluorescence, primary screen (AID 1125).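 Also: score merges 667 nm channel intensity with signal to noise over triplicate slides.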 To be noted: higher = more signal.
The subject of test [17] is Chordin-like protein 2 (CHRDL2). In words: compounds binding chordin-like 2 – biochemical, small-molecule microarray, 635 nm fluorescence, primary screen (AID 1126).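 Also: printed compound slides probed with Chrdl2 protein at 4 µg/mL for 1 h at 4 C; score merges 667 nm emission intensity with signal to noise over three replicate slides.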 To be noted: fluorescence 635 nm, higher = more signal.
Test [18] concerns the target Concanavalin-A (Canavalia ensiformis) (UniProt P02866). Briefly: compounds binding concanavalin A lectin – biochemical, small-molecule microarray, Alexa647 label, 635 nm, artefact control for SMM control protein annotation, primary screen (AID 1127).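 Also: z combines 667 nm emission intensity with signal-to-noise across three replicate slides.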 To be noted: ConA-A647 binding fluorescence, higher = more signal.

Activity calls are given as the source filed them.

From PubChem BioAssay come the findings set out here.

Sequence of Left-right determination factor 2 (Homo sapiens) (O00292 whole entry, looked up): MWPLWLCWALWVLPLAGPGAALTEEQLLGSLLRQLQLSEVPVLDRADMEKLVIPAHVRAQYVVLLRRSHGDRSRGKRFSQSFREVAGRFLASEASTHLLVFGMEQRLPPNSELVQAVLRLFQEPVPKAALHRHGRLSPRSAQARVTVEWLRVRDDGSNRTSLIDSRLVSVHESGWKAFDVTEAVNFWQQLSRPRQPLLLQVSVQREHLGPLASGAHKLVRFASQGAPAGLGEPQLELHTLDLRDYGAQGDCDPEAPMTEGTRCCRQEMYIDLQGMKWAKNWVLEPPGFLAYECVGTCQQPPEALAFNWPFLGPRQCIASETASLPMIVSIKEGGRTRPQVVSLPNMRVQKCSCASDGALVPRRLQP
Sequence of Albumin (Bos taurus) (P02769 whole entry, looked up): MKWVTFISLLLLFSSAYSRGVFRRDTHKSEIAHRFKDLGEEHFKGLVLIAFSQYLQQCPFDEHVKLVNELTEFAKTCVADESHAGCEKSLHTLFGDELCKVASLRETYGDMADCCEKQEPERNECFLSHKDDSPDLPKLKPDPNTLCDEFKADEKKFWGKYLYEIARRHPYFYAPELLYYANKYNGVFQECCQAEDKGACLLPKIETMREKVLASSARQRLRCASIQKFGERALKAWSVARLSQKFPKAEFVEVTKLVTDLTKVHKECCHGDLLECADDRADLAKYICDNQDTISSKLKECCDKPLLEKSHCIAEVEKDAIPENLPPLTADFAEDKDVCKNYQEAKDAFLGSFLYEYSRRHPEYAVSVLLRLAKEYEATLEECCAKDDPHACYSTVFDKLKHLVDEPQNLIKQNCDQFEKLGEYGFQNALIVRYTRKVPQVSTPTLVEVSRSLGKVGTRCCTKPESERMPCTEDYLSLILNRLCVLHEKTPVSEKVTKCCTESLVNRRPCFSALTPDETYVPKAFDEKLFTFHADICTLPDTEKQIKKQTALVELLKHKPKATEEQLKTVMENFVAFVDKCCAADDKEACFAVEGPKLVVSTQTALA
Sequence of Concanavalin-A (Canavalia ensiformis) (P02866 whole entry, looked up): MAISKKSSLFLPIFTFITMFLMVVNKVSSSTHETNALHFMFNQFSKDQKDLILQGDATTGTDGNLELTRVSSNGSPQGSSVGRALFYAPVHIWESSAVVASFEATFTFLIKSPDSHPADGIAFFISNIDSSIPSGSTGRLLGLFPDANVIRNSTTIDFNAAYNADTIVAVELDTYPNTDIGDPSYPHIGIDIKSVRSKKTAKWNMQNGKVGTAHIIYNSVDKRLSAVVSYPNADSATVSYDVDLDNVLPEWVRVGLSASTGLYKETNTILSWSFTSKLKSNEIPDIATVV
Sequence of Alpha-bungarotoxin (Bungarus multicinctus) (P60615 whole entry, looked up): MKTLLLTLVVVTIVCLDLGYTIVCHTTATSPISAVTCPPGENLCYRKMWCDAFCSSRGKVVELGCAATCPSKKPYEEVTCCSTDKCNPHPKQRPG
Sequence of Torsin-1A-interacting protein 1 (Homo sapiens) (Q5JTV8 whole entry, looked up): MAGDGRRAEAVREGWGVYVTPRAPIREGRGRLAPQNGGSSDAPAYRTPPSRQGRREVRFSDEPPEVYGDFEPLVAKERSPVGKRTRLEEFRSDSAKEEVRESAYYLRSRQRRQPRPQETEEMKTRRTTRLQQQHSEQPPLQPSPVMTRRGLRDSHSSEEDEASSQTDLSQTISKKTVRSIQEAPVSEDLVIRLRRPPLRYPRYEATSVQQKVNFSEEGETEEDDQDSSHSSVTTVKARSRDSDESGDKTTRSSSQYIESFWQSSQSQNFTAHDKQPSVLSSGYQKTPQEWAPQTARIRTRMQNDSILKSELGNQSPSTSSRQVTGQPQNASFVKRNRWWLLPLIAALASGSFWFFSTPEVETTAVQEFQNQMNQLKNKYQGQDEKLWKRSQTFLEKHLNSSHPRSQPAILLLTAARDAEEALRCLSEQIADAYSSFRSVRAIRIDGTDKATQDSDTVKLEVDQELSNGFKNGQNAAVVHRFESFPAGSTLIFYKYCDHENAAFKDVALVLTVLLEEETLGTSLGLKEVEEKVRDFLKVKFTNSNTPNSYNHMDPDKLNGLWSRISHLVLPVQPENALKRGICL

In the case of `CC=CC(O)C1C=CC2C(=O)N(C)C(=O)C2N1Nc1ccc([N+](=O)[O-])cc1[N+](=O)[O-]` (stereo not given), the composite z-score in [1] was -0.0226; in [3] it was -0.324; in test [4], -0.086; in test [5], -0.541; in test [6], -0.148; in test [7], 0.166. Further, the composite z-score in test [8] was 0.0471; in test [9] it was -0.345; in [10], -0.297; in the test with Albumin (Bos taurus), 0.9; in test [12] it was -0.0932; in test [13], -0.0351. The composite z-score in test [14] was 0.834; in test [15], 1.08; in test [16] it was 0.146; in the test with Sam68 (KHDRBS1) it was -0.52; in test [17], 0.001; in test [18], 0.458. The z-score in test [2] is -0.121. Moreover, in test [11], the composite Z-score was 0.236 (inactive).

On to `CO[C@H]1O[C@H](CO)[C@@H](OC(=O)Nc2ccccc2-c2ccccc2)[C@H](OC(=O)Nc2ccc3c(c2)OCO3)[C@@H]1OC(=O)Nc1ccc2c(c1)OCO2`, for which the composite z-score in [1] is 1.49; in test [3], 0.0086; in [4], 1.24; in test [5], -0.499; in test [6] it was 0.0244; in [7] it was 0.232. In addition, the composite z-score in test [8] was 1.21; in test [9], 0.541; in [10] it was 1.01; in the test with Albumin (Bos taurus), 0.508; in test [12], 0.389; in test [13], -0.0684. Further, the composite z-score in test [14] turned out to be 0.735; in [15] it was 2.47; in test [16], 0.335; with Sam68 (KHDRBS1) it was 1.3; in test [17] it was 0.517; in test [18] it was 0.921. Further, in test [2], the z-score was -0.841. Further, the composite Z-score in [11] is 0.151 (inactive).

Regarding `C=CCC(OC(C)=O)[C@@H]1[C@@H](N(Cc2cc3ccccc3o2)C(=O)Cc2ccc(F)cc2)c2cc(OCCCO)ccc2N1C(=O)c1ccc2ccccc2n1` (stereo not given in full), the composite z-score in [1] is -0.221; in test [3] it was -0.139; in [4] it was -0.408; in [5], -0.12; in test [6], 0.0179; in test [7], -0.426. The composite z-score in [8] is 0.14; in [9] it was -0.103; in [10], 0.222; in the test with Albumin (Bos taurus), 0.124; in test [12] it was -0.136; in test [13], -0.104. The composite z-score was -0.183 in test [14]; 0.178 in [15]; 0.104 in [16]; -0.847 with Sam68 (KHDRBS1); 0.344 in [17]; -0.0002 in [18]. In addition, the z-score in test [2] was 0.476. For the same compound, the composite Z-score in [11] is -0.16 (inactive).

For `CCN(CC)c1ccc(N2CC=CC34O[C@@H]5/C=C\CCC(C)OC(=O)C5[C@H]3C(=O)N(CCO)[C@@H]4C2=O)cc1` (stereo not given in full), the composite z-score in test [1] was 1.14; in [3], -1.05; in test [4], -0.653; in [5], -0.897; in [6], -0.148; in test [7] it was 0.147. The composite z-score in test [8] is -0.0503; in test [9] it was 2.67; in test [10] it was -0.699; with Albumin (Bos taurus), -0.694; in [12] it was -0.152; in [13], -0.132. The composite z-score in [14] was 0.818; in test [15] it was 1.87; in test [16] it was 0.711; in the test with Sam68 (KHDRBS1), 0.153; in test [17], -1.01; in test [18], -0.242. In test [2], this compound displayed a z-score of -1.35. Moreover, the composite Z-score in test [11] is 0.736 (inactive).

Turning to `[N-]=[N+]=Nc1ccccc1C[C@@]1(C(=O)O)N=C(c2ccc(OCCCO)cc2)O[C@@H]1c1ccccc1`, the composite z-score in test [1] was 1.3; in test [3] it was -0.862; in test [4], 1.73; in [5], 0.294; in test [6], -0.0566; in [7], 0.191. Also, the composite z-score in [8] is 0.905; in test [9] it was 0.24; in test [10], 1.08; in the test with Albumin (Bos taurus), 0.952; in [12], 0.0208; in test [13] it was -0.0895. Moreover, the composite z-score was 0.799 in test [14]; 2.76 in test [15]; 0.45 in [16]; 1.03 in the test with Sam68 (KHDRBS1); -0.777 in test [17]; 1.15 in test [18]. Also, in test [2], the z-score was 1.34. Moreover, the composite Z-score in test [11] was 0.77 (inactive).
